Reference: PubChem BioAssay AID434958 (Southern Research Specialized Biocontainment Screening …, 2010)
About 400 (33%) of roughly 1,200 compounds were called active. The rule behind the calls is not given here. These entries were drawn from the full list. Entries with a potency or affinity are not part of this list.

Experiment: mammalian cell cytotoxicity, dose response, cytotoxicity control (AID 434958);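 note: cells exposed to compound for 72 hours before readout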
Conditions: cytotoxicity counter-screen; series mostly up to 40 µM; viability: at the top concentration

SMILES	viability
CCOC(=O)COc1ccc2nsnc2c1	105% (inactive)
CN(C)c1ccc(N=Nc2cccc3ccoc23)cc1	89.5% (inactive)
N#C/C(C(=O)NCc1ccco1)=C1/SC=C(c2ccccc2)N1c1ccccc1	92% (inactive)
CCOc1ccc(-c2nc(-c3ccccc3C)no2)cc1	96.4% (inactive)
COc1cc(NC(=S)NC(=O)c2ccco2)ccc1NC(=O)C(C)C	96.5% (inactive)
Cc1n[nH]c(C)c1CCCOc1ccccc1	98.6% (inactive)
COc1cc(NC(=O)c2ccccc2)c(OC)cc1NC(=O)CN1CCOCC1	112% (inactive)
COc1ccc(C(=O)CN(C(=O)c2ccc(Cl)cc2)N2C(=O)c3ccccc3C2=O)cc1	98.5% (inactive)
COc1cc(NC(=O)c2ccccc2Cl)ccc1NC(=O)c1ccco1	91.6% (inactive)
O=C(CN1CCN(S(=O)(=O)c2ccc(F)cc2)CC1)Nc1ccc2c(c1)OCCO2	97.2% (inactive)
O=c1[nH]c(CSc2nnc3ccccn23)nc2ccccc12	104% (inactive)
Cc1ccc(C(=O)NN2C(=O)/C(=C/c3cccn3C)SC2=S)cc1	97.2% (inactive)
O=C(CCN1C(=O)/C(=C/c2ccccc2F)SC1=S)Nc1ccccn1	103% (inactive)
CN(c1ccc(OCC(=O)Nc2ccc3[nH]c(=O)[nH]c3c2)cc1)S(=O)(=O)c1ccc(Cl)cc1	106% (inactive)
CCN1C(=O)C(O)(CC(=O)c2ccc(-n3cccc3)cc2)c2ccccc21 (stereo not given)	95.4% (inactive)
NC(=O)Nc1ccc(C(=O)OCC(=O)Nc2ccc(Cl)cn2)cc1	103% (inactive)
O=C(Cn1ncc2c3ccccc3n(Cc3ccccc3F)c2c1=O)NCCCN1CCCC1=O	84.4% (inactive)
CSc1nc(-c2ccc(Cl)cc2)nn1S(=O)(=O)c1ccccc1	89.6% (inactive)
Cc1cccc(N2CCN(CC3CCCCC3)CC2)c1C	102% (inactive)
CCOC(=O)Cc1nc2ccccc2[nH]1	107% (inactive)
COc1ccc(CNC(=O)c2sc3nc4c(c(C(F)(F)F)c3c2N)CCC4)cc1	94.8% (inactive)
CCOC(=O)c1[nH]c2ccccc2c1NC(=O)Nc1ccc(OC)cc1	97.4% (inactive)

SMILES	viability
O=C(O)CSc1ncnc2c1sc1nc(-c3ccccc3)c3c(c12)CCC3	91.9% (inactive)
CC(C)(C)c1ccc(C(=O)Oc2ccc3c(c2)OCC3=O)cc1	86.2% (inactive)
CS/C(N)=N/N=C/c1cc(Br)cc(Br)c1O	96.2% (inactive)
CCOC(=O)N1CCN(C(=O)CSc2nnc(-c3ccccc3OC)o2)CC1	96.8% (inactive)
O=C(N/N=C/c1cccc(NC(=O)c2ccc(Cl)cc2)c1)c1cccc(O)c1	88.1% (inactive)
NNC(=O)c1cccc(O)c1	103% (inactive)
Cc1cc(C2C(=O)c3ccccc3C2=O)c(C)c(C)c1C	90.2% (inactive)
CCOC(=O)c1ccc(-c2ccc(C=O)o2)cc1	99.5% (inactive)
CCCCNC(=O)/C(=C/c1ccccc1)NC(C)=O	106% (inactive)
COc1ccc([C@H]2CC(=O)C=C(/C=C/c3ccccc3)C2)cc1OC	82% (inactive)
NS(=O)(=O)c1cccnc1Nc1c(Cl)cccc1Cl	103% (inactive)
COCCSc1nc2sc3c(c2c(=O)n1-c1ccccc1)CCN(C)C3	98.3% (inactive)
CCOC(=O)C1CCCN(c2ccc(NC(=O)c3snc4c(=O)[nH]cnc34)cc2)C1 (stereo not given)	103% (inactive)
O=C(COC(=O)c1ccc([N+](=O)[O-])s1)NCc1ccccc1	97.2% (inactive)
Cc1ccsc1C(=O)NNC(=O)c1csc(N2CCOCC2)n1	102% (inactive)
COC(=O)c1ccc(/C=N/NC(=O)c2cccc(F)c2)cc1	94.4% (inactive)
COc1ccc2ccccc2c1/C=N/NC(=O)c1cccc(Br)c1	82.7% (inactive)
COc1ccc(/C=C/C(=O)N(C(C)C)C(C)C)cc1Br	97% (inactive)
COc1cc(/C=C/C(=O)NC(C)(C)C)ccc1OCc1ccccc1	91.2% (inactive)
CC1(C)CC(=O)c2cc(C(=O)NCc3ccco3)c(=O)n(-c3ccccc3)c2C1	96.6% (inactive)
CCC1(c2ccc(Cl)cc2)NC(=S)N(c2ccc(C)cc2)N1 (stereo not given)	95.2% (inactive)
CC(=O)NC(=S)Nc1ccc(NC(=O)c2cccnc2Cl)cc1	95.4% (inactive)

SMILES	viability
CCCCN=C1CC(C)(C)CC(=O)/C1=C(/O)CCC	101% (inactive)
CCOC(=O)c1c(C)[nH]c(C(=O)COC(=O)CCC2CCCC2)c1C	105% (inactive)
CCc1cc2c(=O)oc(-c3ccccc3F)nc2s1	104% (inactive)
CCOc1ccc2nc(SC3CC(=O)N(c4cccc(OC)c4)C3=O)sc2c1 (stereo not given)	100% (inactive)
CCCCN1C(=O)c2ccc(C(=O)Nc3cccc(C)c3C)cc2C1=O	98.7% (inactive)
CCOC(=O)c1nc(N2CCN(C(=O)OCC)CC2)c2c3c(sc2n1)CCCC3	86.8% (inactive)
CC(=O)Nc1ccc(C(=O)N(C2=NC(C)CS2)c2ccc(Cl)cc2)cc1 (stereo not given)	84.4% (inactive)
COc1ccc(C2C(C#N)=C(SCC(=O)Nc3ccc(C)cc3)NC3=C2C(=O)CC(C)(C)C3)cc1 (stereo not given)	84.9% (inactive)
CCCCNC(=O)c1onc(CSc2ccccc2CC)c1C(=O)O	99.5% (inactive)
CCCC(=O)Nc1ccc(NC(=S)NC(=O)c2cccs2)cc1	96.4% (inactive)
CCCC(=O)N1CCN(c2ccc(NC(=S)NC(=O)CC)cc2)CC1	83.8% (inactive)
Cc1ccc(C(=O)OCCN2CCN(c3ncc(C(F)(F)F)cc3Cl)CC2)cc1	89.8% (inactive)
N#Cc1c(-c2cccs2)cc(-c2ccccn2)nc1N	87.3% (inactive)
Cc1cc(C)c2c(N)c(S(=O)c3ccc(C(C)(C)C)cc3)sc2n1 (stereo not given)	102% (inactive)
CC(=O)c1ccc(OCCCC(=O)OCC(=O)N2CCN(c3ccccc3)CC2)cc1	100% (inactive)
Cc1nnc(SCc2cccc(Cl)c2)n(N)c1=O	95.2% (inactive)
Cc1cccc(/C=N\NC(=O)c2csnn2)c1	99.9% (inactive)
O=C(Cc1ccc(Cl)cc1Cl)Nc1ccc(OC(F)F)c(Cl)c1	104% (inactive)
CCOC(=O)Cn1c(C)cc(=O)c2cccc(C)c21	105% (inactive)
O=C(Nc1ccccc1Br)c1cccc2ccccc12	91.8% (inactive)
Cc1ccn2c(CNCCn3nc(C)cc3C)c(C(=O)N3CCCCCC3)nc2c1	98.5% (inactive)
COc1ccc(C(=O)NC(=S)NC(C)(C)C)cc1Br	82.4% (inactive)

SMILES	viability
COc1ccc(C2(CNC(=O)c3cc([N+](=O)[O-])cc([N+](=O)[O-])c3)CCCC2)cc1OC	95.8% (inactive)
CN1C2CCC1CC(OC(=O)c1ccc([N+](=O)[O-])cc1)C2 (stereo not given)	104% (inactive)
CCC(=O)c1ccc(OCc2ccc(C(=O)OC)cc2)c(OC)c1	106% (inactive)
O=C(COC(=O)Cc1ccc(S(=O)(=O)N2CCCCC2)s1)Nc1ccc2c(c1)OCO2	97% (inactive)
CC(=O)Nc1ccc(SCC(=O)c2cc(C)n(CC(F)(F)F)c2C)cc1	95.3% (inactive)
CCOC(=O)Cn1c(=NC(=O)C2CC2)sc2c(C)cc(C)cc21	97.5% (inactive)
O=C(OCC(=O)N(Cc1ccccc1)C1CCS(=O)(=O)C1)c1cc2c(s1)CCCC2 (stereo not given)	87.1% (inactive)
O=C(COc1ccccc1[N+](=O)[O-])N(Cc1cccc(Br)c1)C1CCS(=O)(=O)C1 (stereo not given)	95% (inactive)
Cc1ccc(C(=O)NCC2(c3ccccc3)CCCC2)cc1	81% (inactive)
CC(NC(=O)CSc1nc2ccccc2c(=O)[nH]1)c1ccccc1 (stereo not given)	91.8% (inactive)
COCCNC(C(=O)Nc1ccc(C)cc1[N+](=O)[O-])c1ccccc1 (stereo not given)	96.9% (inactive)
CCOC(=O)COc1nc(-c2ccc(Cl)cc2)cc(-c2ccco2)c1C#N	98.2% (inactive)
CN(c1ccc(OCC(=O)OCC(=O)c2c(N)n(C)c(=O)n(C)c2=O)cc1)S(=O)(=O)c1ccc2ccccc2c1	99.8% (inactive)
CC1(C)CC(CCNC(=O)CCl)(c2ccccc2)CCO1 (stereo not given)	81.7% (inactive)
Cn1ccnc1C(=O)Cc1ccc([N+](=O)[O-])cc1	94.1% (inactive)
CCOC(=O)c1sc(NC(=O)CSc2n[nH]c(CC(C)C)n2)nc1C	86.7% (inactive)
Cc1ccccc1C(=O)NC(=S)Nc1sc2c(c1C#N)CCC(C)C2 (stereo not given)	90.5% (inactive)
CCOC(=O)c1c(NC(=O)C(=O)N/N=C/c2ccccc2OC)sc2c1CCCCC2	96.4% (inactive)
Cc1cc(C(=O)CSc2nnnn2-c2ccccc2)c(C)n1-c1ccc2c(c1)OCO2	81.2% (inactive)
O=C(Nc1nc(-c2ccc(F)c(F)c2)cs1)c1cnccn1	82.3% (inactive)
COc1c(NC(C)=O)c2ccccc2c2ccccc12	106% (inactive)
COc1ccc2nc(SCc3cccc(C)c3)nc(C)c2c1	85.5% (inactive)

SMILES	viability
NC(=S)N/N=C/c1cccc(/C=N/NC(N)=S)c1	93.9% (inactive)
O=C(Cn1c(=O)c2cccn2c2ccccc21)NCCc1ccc(Cl)cc1	104% (inactive)
Cc1ccc(-n2ncc3c(=O)n(CC#N)cnc32)cc1C	89% (inactive)
COc1ccc(C2CC(c3c(-c4ccccc4)c4cc(Cl)ccc4[nH]c3=O)=NN2S(C)(=O)=O)cc1 (stereo not given)	85.1% (inactive)
CC(=O)c1sc(N/N=C\c2ccc(N(C)C)cc2)nc1C	96.8% (inactive)
CC(C)c1ccc(/C=C/C(=O)NC2CCCCC2)cc1	101% (inactive)
CN(C)/N=C/c1ccc(/C=N/NC(N)=S)o1	95.5% (inactive)
O=C(N/N=C/c1cccc(Br)c1)c1ccc(Cn2cc(Br)cn2)o1	100% (inactive)
CC1(C)C2CC=C(/C=N/NC(=O)c3ccccc3O)C1C2 (stereo not given)	88.5% (inactive)
O=C1OC(c2ccco2)=N/C1=C\c1ccc(-c2cccc(C(F)(F)F)c2)o1	90.5% (inactive)
CC1=NN(c2ccccc2)C(=O)/C1=C/c1c(O)[nH]c(=S)[nH]c1=O	96.3% (inactive)
Cc1cc(N2CCN(c3ccccc3)CC2)nc2ccccc12	85.2% (inactive)
COc1ccc(NC(=O)C(Cc2ccccc2)n2cccc2)c(OC)c1 (stereo not given)	97.5% (inactive)
CCCN1C(=O)c2ccc(C(=O)Nc3cc(C)on3)cc2C1=O	99.8% (inactive)
COc1ccc(OC)c(NC(=O)CSC2=C(C#N)C(c3ccco3)C3=C(CCCC3=O)N2)c1 (stereo not given)	89.4% (inactive)
CC(=O)c1ccc(-n2c(C)ccc2-c2ccccc2)cc1	91.2% (inactive)
COc1cc(NC(=S)NC(=O)c2cccs2)ccc1NC(=O)C(C)C	86.8% (inactive)
Cc1ccc(/C=C/C(=O)OCC(=O)NC(C)c2ccccc2)o1 (stereo not given)	95.2% (inactive)
CCOC(=O)N1CCC(N2CCN(S(=O)(=O)c3ccc(Cl)cc3)CC2)CC1	98.2% (inactive)
COc1ccc(-c2csc(Nc3ccc(C)cn3)n2)cc1OC	89.5% (inactive)
Cc1nnnn1/C(=C\c1ccccc1)C(=O)OCC(=O)Nc1ccc(Cl)cc1F	101% (inactive)
Cc1ccccc1OCC(=O)Nc1ccccc1-c1ccccc1	86.1% (inactive)
